Experimental data published in PubChem BioAssay (Tox21).
Inconclusive results are not listed. Active and inactive are the calls of the source. Unless noted, calls come from the whole dose curve; as a rule, active = well fitted curve in the direction sought with a large enough effect in the repeat runs; inconclusive = weak or mixed curves; inactive = no such curve, though single readings can be large; an effect the other way counts as inactive or inconclusive.

Key:
[1] = qHTS RealTime-Glo MT Cell Viability Assay in HepG2 cells - 16 hour (AID 1224885); note: nearly all actives have a fitted effect of over 50% in size; note: potency is the fitted concentration of half-maximal effect
Method in brief: (§1)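 Real-time, nonlytic viability: 600 HepG2 cells/well mixed with NanoLuc enzyme plus prosubstrate; 5 h settle, compound (DMSO) added by pintool; luminescence monitored over 40 h at 37 C.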

[2] = qHTS RealTime-Glo MT Cell Viability Assay in HEK293 cells - 24 hour (AID 1224886); note: nearly all actives have a fitted effect of over 50% in size; note: potency is the fitted concentration of half-maximal effect
Method in brief: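 Cells + reagent dispensed (600 cells/well, HEK293) → 5 h at 37 C/5% CO2 → 23 nL compound in DMSO pinned → 40 h at 37 C → luminescence read at 0, 8, 16, 24, 32, 40 h.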

[3] = qHTS RealTime-Glo MT Cell Viability Assay in HEK293 cells - 8 hour (AID 1224887); note: nearly all actives have a fitted effect of over 50% in size; note: potency is the fitted concentration of half-maximal effect
Method in brief: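 Tox21 screen in HEK293 using RealTime-Glo MT chemistry, with cells and reagent co-dispensed. Luminescence proportional to viable cell number was captured at intervals during 40 h compound exposure at 37 C.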

[4] = A CellTox Green Cytotoxicity Assay to monitor cytotoxicity in HEK293 cells - 16 hour (AID 1224888); note: nearly all actives have a fitted effect of over 35% in size; note: potency is the fitted concentration of half-maximal effect
Method in brief: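 Seeding of HEK293 cells together with cytotoxicity dye preceded a 5 h incubation at 37 C/5% CO2. Test compounds in DMSO were then added and fluorescence monitored across 40 h.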

[5] = qHTS RealTime-Glo MT Cell Viability Assay in HepG2 cells - 0 hour (AID 1224889); note: nearly all actives have a fitted effect of over 50% in size
Method in brief: as §1

[6] = A CellTox Green Cytotoxicity Assay to monitor cytotoxicity in HepG2 cells - 8 hour (AID 1224890); note: nearly all actives have a fitted effect of over 45% in size; note: potency is the fitted concentration of half-maximal effect
Method in brief: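 Nonlytic assay: viable cells exclude the dye, so fluorescence scales with cell death. HepG2 at 600 cells/well, compounds added after 5 h, signal read across 40 h.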

[7] = qHTS assay to identify small molecule antagonists of the estrogen receptor alpha (ER-alpha) signaling pathway using the BG1 cell line in the presence of 0.1 nM 17-beta-estradiol - cell viability counter screen (AID 1259241); note: nearly all actives have a fitted effect of over 40% in size
Method in brief: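 Measures cytotoxicity alongside the ER-alpha antagonist readout: VM7Luc4E2 cells, charcoal-stripped serum, 0.1 nM 17beta-estradiol final, 22 hr compound incubation at 37C, CellTiter-Fluor fluorescence.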

[8] = target: Estrogen receptor (Homo sapiens) (UniProt P03372); test: qHTS assay to identify small molecule antagonists of the estrogen receptor alpha (ER-alpha) signaling pathway using the BG1 cell line in the presence of 0.1 nM 17-beta-estradiol (AID 1259244); note: nearly all actives have a fitted effect of over 50% in size
Sequence of Estrogen receptor (Homo sapiens) (P03372 whole entry, looked up): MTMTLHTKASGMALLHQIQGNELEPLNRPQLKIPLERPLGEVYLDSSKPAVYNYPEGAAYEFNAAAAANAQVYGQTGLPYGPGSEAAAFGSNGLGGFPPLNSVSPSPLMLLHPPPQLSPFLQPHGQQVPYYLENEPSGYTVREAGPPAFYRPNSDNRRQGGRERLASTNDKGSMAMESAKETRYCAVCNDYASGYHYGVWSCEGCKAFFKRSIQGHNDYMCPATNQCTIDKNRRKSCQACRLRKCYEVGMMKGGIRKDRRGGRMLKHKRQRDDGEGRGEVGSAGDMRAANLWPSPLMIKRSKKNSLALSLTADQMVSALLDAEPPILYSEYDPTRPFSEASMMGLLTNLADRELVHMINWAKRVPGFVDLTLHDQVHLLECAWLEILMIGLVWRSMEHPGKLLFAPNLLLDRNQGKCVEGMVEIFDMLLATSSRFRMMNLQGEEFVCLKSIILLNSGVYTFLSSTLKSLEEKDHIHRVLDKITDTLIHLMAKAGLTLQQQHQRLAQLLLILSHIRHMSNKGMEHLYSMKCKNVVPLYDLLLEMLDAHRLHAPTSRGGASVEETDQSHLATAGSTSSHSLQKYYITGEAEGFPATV
Method in brief: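 VM7Luc4E2; 4xERE-luciferase; 0.1 nM E2 final; 22 h co-incubation, 37C; ONE-Glo luminescence after 30 min at room temperature.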

[9] = qHTS assay to identify small molecule HDAC inhibitors (AID 1259364); note: potency is the fitted concentration of half-maximal effect;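 note: wild-type HCT-116 cells with endogenous class I/II HDAC activity; nearly all actives have a fitted effect of over 45% in size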
Method in brief: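 Relative class I and II HDAC activity is taken from the luminogenic signal in HCT-116 cells, with compound exposure 2 hr and reagent development 30 min at room temperature.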

[10] = qHTS assay to identify small molecule agonists of the sonic hedgehog signaling (Shh) pathway (AID 1259368; calls by dose curve;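 note: NIH/3T3-derived 3T3Gli1-Luc cells carrying a stable Gli1-driven firefly luciferase reporter; series mostly up to about 92 µM; nearly all actives have a fitted effect of over 15% in size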)
Method in brief: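 Mouse fibroblast (NIH/3T3) reporter cells with stably integrated Gli1-Luc were treated 24 hr with compound; firefly luciferase luminescence served as the read-out.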

[11] = target: Estrogen receptor beta (Homo sapiens) (UniProt Q92731); test: qHTS assay to identify small molecule agonists of the estrogen receptor beta (ER-beta) signaling pathway (AID 1259377; active = well fitted activation curve with a large enough effect in the signal ratio in the repeat runs, not every such curve was filed as active; the % refers to the signal ratio)
Sequence of Estrogen receptor beta (Homo sapiens) (Q92731 whole entry, looked up): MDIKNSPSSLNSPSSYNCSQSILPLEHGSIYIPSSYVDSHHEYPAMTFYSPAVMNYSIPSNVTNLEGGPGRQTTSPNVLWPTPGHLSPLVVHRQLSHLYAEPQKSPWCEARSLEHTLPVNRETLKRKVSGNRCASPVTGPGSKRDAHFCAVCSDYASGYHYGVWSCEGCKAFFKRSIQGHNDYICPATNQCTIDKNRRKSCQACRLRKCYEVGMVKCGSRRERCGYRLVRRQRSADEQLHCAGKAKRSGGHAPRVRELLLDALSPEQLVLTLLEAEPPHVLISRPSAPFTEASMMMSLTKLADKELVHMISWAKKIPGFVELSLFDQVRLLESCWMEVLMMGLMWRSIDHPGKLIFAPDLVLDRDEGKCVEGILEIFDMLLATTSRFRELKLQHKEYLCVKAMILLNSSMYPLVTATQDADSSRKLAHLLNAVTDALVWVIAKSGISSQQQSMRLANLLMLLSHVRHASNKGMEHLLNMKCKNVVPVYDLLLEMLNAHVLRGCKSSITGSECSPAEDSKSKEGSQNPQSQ
Method in brief: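 In HEK293T cells bearing a UAS-beta-lactamase reporter under ER-beta control, DMSO-delivered compounds were incubated for 16 hr at 37C. Activity was detected as fluorescence 2 hours after LiveBLAzer B/G FRET substrate addition.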

[12] = target: Estrogen receptor beta (Homo sapiens) (UniProt Q92731); test: qHTS assay to identify small molecule antagonists of the estrogen receptor beta (ER-beta) signaling pathway (AID 1259378; active = well fitted inhibition curve with a large enough effect in the signal ratio in the repeat runs, not every such curve was filed as active; the % refers to the signal ratio)
Method in brief: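 Antagonist mode: compounds added to beta-lactamase reporter HEK293T ER-beta-UAS cells stimulated with E2 (1nM final), 16 hr at 37C. LiveBLAzer B/G FRET substrate, 2 hours room temperature, fluorescence read-out.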

[13] = qHTS assay to identify small molecule antagonists of the androgen receptor (AR) signaling pathway using the MDA cell line in the presence of 0.5 nM R1881 - cell viability counter screen (AID 1259242); note: nearly all actives have a fitted effect of over 45% in size
Method in brief: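 R1881 at 0.5 nM final stimulated MDA-kb2 cells during 16 hr compound treatment at 37C. Cytotoxicity read: CellTiter-Fluor fluorescence after 30 min.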

[14] = qHTS assay to identify small molecule HDAC inhibitors - cell viability counter screen (AID 1259365)
Method in brief: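 Following a 2hr exposure of overnight-plated wild-type HCT-116 cells to DMSO-delivered compounds, CellTiter-Glo was added and luminescence recorded after 30min at room temperature.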

[15] = qHTS assay to identify small molecule agonists of the sonic hedgehog signaling (Shh) pathway - cell viability counter screen (AID 1259366); note: nearly all actives have a fitted effect of over 50% in size
Method in brief: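 After a 4hr attachment at 37C, NIH/3T3 cells bearing an integrated Gli1-driven luciferase reporter were dosed with compounds. Treatment lasted 24hr, with the final hour including CellTiter-Fluor for a fluorescence viability measurement.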

[16] = qHTS assay to identify small molecule antagonists of the sonic hedgehog signaling (Shh) pathway - cell viability counter screen (AID 1259367); note: nearly all actives have a fitted effect of over 55% in size; note: potency is the fitted concentration of half-maximal effect
Method in brief: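 Cells: 3T3 Gli1-Luc, 2,000/well, 4 hr pre-incubation. Compounds in DMSO, then conditioned medium. Incubation 24 hr, 37C, 5% CO2. CellTiter-Fluor at 23 hr, 1 hr, fluorescence.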

[17] = qHTS assay to identify small molecule agonists of the androgen receptor (AR) signaling pathway in the presence of an antagonist - cell viability counter screen (AID 1259379);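 note: MDA-kb2 human breast cancer cells carrying an MMTV luciferase reporter; series mostly up to about 92 µM; nearly all actives have a fitted effect of over 25% in size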
Method in brief: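 A CellTiter-Fluor read-out measured viability of MDA-kb2 reporter cells (MMTV promoter with AR and GR response elements). Treatment: nilutamide 3.0uM final with compounds at 15 concentrations, 16 hr, 37C, 0% CO2.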

[18] = qHTS assay to identify small molecule antagonists of the sonic hedgehog signaling (Shh) pathway (AID 1259369; calls by dose curve; note: nearly all actives have a fitted effect of over 45% in size; note: potency is the fitted concentration of half-maximal effect)
Method in brief: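 Conditioned medium drives Shh signalling in 3T3Gli1-Luc cells; compounds in DMSO co-applied, 24hr at 37 C, then luciferase luminescence.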

[19] = target: Androgen receptor (Homo sapiens) (UniProt P10275); test: qHTS assay to identify small molecule antagonists of the androgen receptor (AR) signaling pathway using the MDA cell line in the presence of 0.5 nM R1881 (AID 1259243); note: nearly all actives have a fitted effect of over 50% in size
Sequence of Androgen receptor (Homo sapiens) (P10275 whole entry, looked up): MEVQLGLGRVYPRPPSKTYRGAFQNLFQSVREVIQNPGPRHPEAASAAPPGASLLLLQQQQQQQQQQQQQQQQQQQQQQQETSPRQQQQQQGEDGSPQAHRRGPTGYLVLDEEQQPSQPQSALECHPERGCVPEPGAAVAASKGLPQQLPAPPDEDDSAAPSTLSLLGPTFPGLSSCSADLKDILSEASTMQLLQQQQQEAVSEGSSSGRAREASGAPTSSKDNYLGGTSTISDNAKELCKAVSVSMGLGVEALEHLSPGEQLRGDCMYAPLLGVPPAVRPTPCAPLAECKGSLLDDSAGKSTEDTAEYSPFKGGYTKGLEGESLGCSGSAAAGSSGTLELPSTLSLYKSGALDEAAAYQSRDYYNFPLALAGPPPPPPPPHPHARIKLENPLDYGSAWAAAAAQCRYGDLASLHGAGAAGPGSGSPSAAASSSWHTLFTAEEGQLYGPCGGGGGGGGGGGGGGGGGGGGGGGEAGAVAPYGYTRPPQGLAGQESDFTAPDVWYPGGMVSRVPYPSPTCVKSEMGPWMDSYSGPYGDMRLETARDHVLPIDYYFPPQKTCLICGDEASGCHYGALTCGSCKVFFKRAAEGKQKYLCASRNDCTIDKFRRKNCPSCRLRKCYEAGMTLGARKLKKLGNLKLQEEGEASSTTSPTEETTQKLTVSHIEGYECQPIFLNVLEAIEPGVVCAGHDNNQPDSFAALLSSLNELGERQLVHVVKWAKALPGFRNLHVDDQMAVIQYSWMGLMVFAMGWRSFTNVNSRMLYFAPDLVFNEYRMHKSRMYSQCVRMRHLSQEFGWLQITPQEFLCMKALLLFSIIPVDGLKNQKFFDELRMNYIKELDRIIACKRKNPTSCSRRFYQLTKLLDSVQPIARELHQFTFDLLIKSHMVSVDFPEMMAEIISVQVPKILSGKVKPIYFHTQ
Method in brief: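 We exposed MDA-kb2 cells to compounds under 0.5 nM R1881 stimulation for 16 hr at 37C and quantified MMTV-driven luciferase by luminescence.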

[20] = qHTS assay to identify small molecule phospholipidosis (PLD) inducers (AID 1259344; active = well fitted curve in the direction sought with a large enough effect; an effect the other way counts as inactive or inconclusive)
Method in brief: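 Phospholipidosis is scored by imaging LipidTOX-stained pits in HepG2 cells exposed to compound for 24 h at 37 C; pit counts and integrated intensities per well and per cell serve as outputs.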

Measured: Potency

CCCCCCCCCC[N+](C)(CCCCCCCCCC)CCC[Si](OC)(OC)OC
active: [1] 49 µM | [2] 24.5 µM | [3] 19.5 µM | [4] 49 µM | [6] 43.6 µM
inactive: [5] | [7] | [8] | [9] | [10] | [11] | [12]

CCOC(=O)[C@H](C)O
not listed: [10] | [11] | [18] | [19] | [20]
inactive: all other assays above

C=CC(=O)O[C@H]1C[C@@H]2CC[C@@]1(C)C2(C)C
not listed: [11] | [17] | [18] | [19] | [20]
inactive: all other assays above

ClC(c1ccccc1)(c1ccccc1)c1ccccc1
not listed: [8] | [10] | [11] | [12] | [19] | [20]
inactive: all other assays above

CC(C)(C)c1cc(CCC(=O)OCCSCCOC(=O)CCc2cc(C(C)(C)C)c(O)c(C(C)(C)C)c2)cc(C(C)(C)C)c1O
not listed: [7] | [10] | [17] | [20]
inactive: all other assays above

CC1=CC[C@@H](C(C)(C)O)CC1
not listed: [7] | [11] | [12] | [20]
inactive: all other assays above

CC(=O)CC(N)=O
not listed: [11] | [12] | [19] | [20]
inactive: all other assays above

C=C(C)C1CCC(C)CC1O (stereo unspecified)
not listed: [8] | [11] | [12] | [17] | [19] | [20]
inactive: all other assays above

CC1(C)[C@H]2CC[C@]1(C)C(=O)C2
not listed: [11] | [15] | [18] | [19] | [20]
inactive: all other assays above

O=c1[nH]cccc1O
not listed: [10] | [11] | [19] | [20]
inactive: all other assays above

COCCC(=O)OC
inactive: [1] | [2] | [3] | [4] | [5] | [6] | [13] | [19] | [14] | [10] | [17]

COc1c(Br)cc(Br)c(C)c1Br
not listed: [8] | [10] | [11] | [12] | [19] | [20]
inactive: all other assays above

COc1cc([C@@H]2c3cc4c(cc3[C@@H](O[C@@H]3O[C@@H]5CO[C@@H](C)O[C@H]5[C@H](O)[C@H]3O)[C@H]3COC(=O)[C@H]23)OCO4)cc(OC)c1O
active: [2] 1.08 µM | [16] 60.4 µM
not listed: [8] | [9] | [11] | [15] | [18] | [19]
inactive: all other assays above

CC(=O)Nc1ccc(N=Nc2cc(C)ccc2O)cc1
active: [9] 2.73 µM | [18] 15.4 µM
not listed: [10] | [11] | [12] | [13] | [16] | [17] | [20]
inactive: all other assays above
